Data as given in PMC7862700, “An all-to-all approach to the identification of sequence-specific readers for epigenetic DNA modifications on cytosine”.

Tests used:
Experiment in all cases: DAPPL (digital affinity profiling via proximity ligation, sequencing); 10 mM Tris-HCl pH 7.5, 50 mM NaCl, 1 mM DTT, 4% glycerol, room temperature, 30 min; GST-TFs on glutathione beads, 16-mer random dsDNA library, 0.1% formaldehyde crosslink after washing; high values mean tight binding
FLI1 = biological target: T1, FLI1 (Homo sapiens, UniProt Q01543 1-452); details: protein: recombinant; tags: N-terminal GST; dsDNA, one strand shown
T1 sequence: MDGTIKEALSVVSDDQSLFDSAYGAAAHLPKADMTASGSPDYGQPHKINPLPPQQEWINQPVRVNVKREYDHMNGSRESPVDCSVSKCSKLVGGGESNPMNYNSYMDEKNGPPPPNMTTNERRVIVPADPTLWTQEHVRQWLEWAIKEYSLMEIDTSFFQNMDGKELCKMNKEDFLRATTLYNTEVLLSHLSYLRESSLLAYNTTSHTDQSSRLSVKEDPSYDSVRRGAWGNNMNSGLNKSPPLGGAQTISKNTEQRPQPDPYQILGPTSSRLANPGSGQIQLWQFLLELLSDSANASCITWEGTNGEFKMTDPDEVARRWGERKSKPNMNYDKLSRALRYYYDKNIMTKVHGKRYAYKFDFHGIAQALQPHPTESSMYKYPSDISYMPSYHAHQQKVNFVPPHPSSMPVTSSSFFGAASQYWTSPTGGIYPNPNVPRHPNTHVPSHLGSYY
In short: (§1)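 The binding signal reported is, for every hexamer, its read frequency for a factor over its read frequency for the tag-only sample. Reads came from pools of yeast-expressed, GST-fused human transcription factors on glutathione beads, barcoded with DNA and mixed with that sample, which were incubated with 200 nmole of a random double-stranded 16-mer DNA library in Tris/NaCl/DTT/glycerol buffer at room temperature for 30 min. After washing, the pools were crosslinked with 0.1% formaldehyde, proximity-ligated with BsaI/T4 ligase for 1 h at 37 °C, PCR-amplified and sequenced on an Illumina NextSeq500.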

ELK1 = biological target: T2, ELK1 (Homo sapiens, UniProt P19419 1-428); details: protein: recombinant; tags: N-terminal GST; dsDNA, one strand shown
T2 sequence: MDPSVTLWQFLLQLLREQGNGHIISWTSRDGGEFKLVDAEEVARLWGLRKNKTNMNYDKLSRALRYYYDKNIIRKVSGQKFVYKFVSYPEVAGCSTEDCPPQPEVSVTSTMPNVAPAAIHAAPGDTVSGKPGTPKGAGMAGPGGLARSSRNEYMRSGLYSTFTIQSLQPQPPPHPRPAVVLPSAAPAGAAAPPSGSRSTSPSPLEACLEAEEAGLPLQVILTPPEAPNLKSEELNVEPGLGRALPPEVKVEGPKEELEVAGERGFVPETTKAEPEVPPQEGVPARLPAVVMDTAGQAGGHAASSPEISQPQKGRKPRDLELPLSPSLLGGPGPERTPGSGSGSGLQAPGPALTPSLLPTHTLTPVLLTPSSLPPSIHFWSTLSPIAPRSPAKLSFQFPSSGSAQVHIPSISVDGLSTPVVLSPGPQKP
In short: as §1

GABPA = biological target: T3, GABPA (Homo sapiens, UniProt Q06546 1-454); details: protein: recombinant; tags: N-terminal GST; dsDNA, one strand shown
T3 sequence: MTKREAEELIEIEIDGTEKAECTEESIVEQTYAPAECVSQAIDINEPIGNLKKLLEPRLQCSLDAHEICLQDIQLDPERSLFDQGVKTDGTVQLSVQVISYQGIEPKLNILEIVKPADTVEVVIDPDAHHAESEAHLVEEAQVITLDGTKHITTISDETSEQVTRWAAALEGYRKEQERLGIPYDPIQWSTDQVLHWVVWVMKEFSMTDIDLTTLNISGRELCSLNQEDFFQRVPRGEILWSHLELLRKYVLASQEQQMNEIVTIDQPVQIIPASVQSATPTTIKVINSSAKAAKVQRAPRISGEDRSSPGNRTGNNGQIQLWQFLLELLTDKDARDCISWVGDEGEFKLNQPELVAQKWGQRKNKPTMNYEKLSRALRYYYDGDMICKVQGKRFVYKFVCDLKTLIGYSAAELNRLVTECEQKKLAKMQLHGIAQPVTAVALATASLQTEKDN
In short: as §1

ERG = biological target: T4, ERG (Homo sapiens, UniProt P11308 1-479); details: protein: recombinant; tags: N-terminal GST; dsDNA, one strand shown
T4 sequence: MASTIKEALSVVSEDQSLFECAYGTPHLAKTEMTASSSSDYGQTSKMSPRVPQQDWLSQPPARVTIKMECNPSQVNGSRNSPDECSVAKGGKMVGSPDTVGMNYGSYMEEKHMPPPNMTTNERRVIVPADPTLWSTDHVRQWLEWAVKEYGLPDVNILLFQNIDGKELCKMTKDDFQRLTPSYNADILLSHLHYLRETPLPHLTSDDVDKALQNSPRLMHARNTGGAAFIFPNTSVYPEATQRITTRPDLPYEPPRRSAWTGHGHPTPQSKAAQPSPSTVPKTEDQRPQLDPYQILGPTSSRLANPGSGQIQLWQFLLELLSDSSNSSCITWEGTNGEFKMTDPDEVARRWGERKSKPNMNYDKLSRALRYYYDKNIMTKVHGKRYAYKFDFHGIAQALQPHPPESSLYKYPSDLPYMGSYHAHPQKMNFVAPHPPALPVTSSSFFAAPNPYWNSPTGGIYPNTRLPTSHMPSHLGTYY
In short: as §1

ELF1 = ELF1 (Homo sapiens, UniProt P32519 1-619); details: protein: recombinant; tags: N-terminal GST; dsDNA, one strand shown
Sequence of ELF1 (P32519 whole entry): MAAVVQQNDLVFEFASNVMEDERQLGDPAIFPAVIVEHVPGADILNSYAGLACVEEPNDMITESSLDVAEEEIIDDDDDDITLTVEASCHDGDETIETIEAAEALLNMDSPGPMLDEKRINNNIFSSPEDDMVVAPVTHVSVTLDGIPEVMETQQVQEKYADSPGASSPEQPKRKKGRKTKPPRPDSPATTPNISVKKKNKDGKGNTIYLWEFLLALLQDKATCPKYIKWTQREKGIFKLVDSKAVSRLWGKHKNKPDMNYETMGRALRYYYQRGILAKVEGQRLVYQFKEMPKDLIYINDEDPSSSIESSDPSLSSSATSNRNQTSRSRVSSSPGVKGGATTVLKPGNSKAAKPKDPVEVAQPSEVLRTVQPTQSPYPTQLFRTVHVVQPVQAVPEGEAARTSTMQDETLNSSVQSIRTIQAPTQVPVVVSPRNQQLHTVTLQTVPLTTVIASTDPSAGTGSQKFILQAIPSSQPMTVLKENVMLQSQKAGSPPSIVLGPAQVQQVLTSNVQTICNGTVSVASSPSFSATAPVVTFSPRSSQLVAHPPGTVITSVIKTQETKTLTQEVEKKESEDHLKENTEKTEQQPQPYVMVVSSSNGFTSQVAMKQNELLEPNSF
In short: as §1

EHF = biological target: T5, EHF (Homo sapiens, UniProt Q9NZC4 1-300); details: protein: recombinant; tags: N-terminal GST; dsDNA, one strand shown
T5 sequence: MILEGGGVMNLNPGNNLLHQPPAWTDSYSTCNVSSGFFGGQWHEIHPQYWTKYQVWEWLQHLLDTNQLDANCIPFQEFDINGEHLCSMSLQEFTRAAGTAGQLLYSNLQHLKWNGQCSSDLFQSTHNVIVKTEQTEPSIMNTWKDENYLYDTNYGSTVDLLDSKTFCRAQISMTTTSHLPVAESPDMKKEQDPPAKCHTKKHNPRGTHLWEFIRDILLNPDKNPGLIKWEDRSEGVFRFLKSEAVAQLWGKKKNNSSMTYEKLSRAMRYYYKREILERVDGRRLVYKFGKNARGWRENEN
In short: as §1

SPI1 = SPI1 (Homo sapiens, UniProt P17947 1-270); details: protein: recombinant; tags: N-terminal GST; dsDNA, one strand shown
In short: as §1

SPIB = SPIB (Homo sapiens, UniProt Q01892 1-262); details: protein: recombinant; tags: N-terminal GST; dsDNA, one strand shown
Sequence of SPIB (Q01892 whole entry): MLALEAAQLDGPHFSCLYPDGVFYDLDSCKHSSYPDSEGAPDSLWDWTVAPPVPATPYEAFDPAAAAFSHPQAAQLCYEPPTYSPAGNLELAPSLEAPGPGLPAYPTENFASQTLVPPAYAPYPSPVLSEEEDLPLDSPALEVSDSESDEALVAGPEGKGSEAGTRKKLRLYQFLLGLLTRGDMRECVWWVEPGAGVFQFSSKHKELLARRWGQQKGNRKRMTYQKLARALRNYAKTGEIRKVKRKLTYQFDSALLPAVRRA
In short: as §1

ELK3 = biological target: T6, ELK3 (Homo sapiens, UniProt P41970 1-407); details: protein: recombinant; tags: N-terminal GST; dsDNA, one strand shown
T6 sequence: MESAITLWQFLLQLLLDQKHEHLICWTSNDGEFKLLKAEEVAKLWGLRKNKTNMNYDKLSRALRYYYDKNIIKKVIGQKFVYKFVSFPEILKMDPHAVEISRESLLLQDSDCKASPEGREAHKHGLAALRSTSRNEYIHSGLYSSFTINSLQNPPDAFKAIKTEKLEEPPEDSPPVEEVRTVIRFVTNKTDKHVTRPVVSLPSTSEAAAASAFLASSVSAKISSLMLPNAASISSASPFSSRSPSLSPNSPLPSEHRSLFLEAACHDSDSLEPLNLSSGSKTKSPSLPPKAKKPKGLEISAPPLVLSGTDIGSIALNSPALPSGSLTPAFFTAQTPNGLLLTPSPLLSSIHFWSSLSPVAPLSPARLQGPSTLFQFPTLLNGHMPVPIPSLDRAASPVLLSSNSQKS
In short: as §1

FEV = biological target: T7, FEV (Homo sapiens, UniProt Q99581 1-238); details: protein: recombinant; tags: N-terminal GST; dsDNA, one strand shown
T7 sequence: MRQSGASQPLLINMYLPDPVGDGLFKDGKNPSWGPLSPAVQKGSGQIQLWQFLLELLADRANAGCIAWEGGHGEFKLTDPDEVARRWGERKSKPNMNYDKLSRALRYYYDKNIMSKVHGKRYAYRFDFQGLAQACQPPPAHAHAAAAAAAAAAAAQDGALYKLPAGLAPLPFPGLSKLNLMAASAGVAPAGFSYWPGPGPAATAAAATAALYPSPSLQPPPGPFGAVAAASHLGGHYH
In short: as §1

ETV5 = ETV5 (Homo sapiens, UniProt P41161 1-510); details: protein: recombinant; tags: N-terminal GST; dsDNA, one strand shown
Sequence of ETV5 (P41161 whole entry): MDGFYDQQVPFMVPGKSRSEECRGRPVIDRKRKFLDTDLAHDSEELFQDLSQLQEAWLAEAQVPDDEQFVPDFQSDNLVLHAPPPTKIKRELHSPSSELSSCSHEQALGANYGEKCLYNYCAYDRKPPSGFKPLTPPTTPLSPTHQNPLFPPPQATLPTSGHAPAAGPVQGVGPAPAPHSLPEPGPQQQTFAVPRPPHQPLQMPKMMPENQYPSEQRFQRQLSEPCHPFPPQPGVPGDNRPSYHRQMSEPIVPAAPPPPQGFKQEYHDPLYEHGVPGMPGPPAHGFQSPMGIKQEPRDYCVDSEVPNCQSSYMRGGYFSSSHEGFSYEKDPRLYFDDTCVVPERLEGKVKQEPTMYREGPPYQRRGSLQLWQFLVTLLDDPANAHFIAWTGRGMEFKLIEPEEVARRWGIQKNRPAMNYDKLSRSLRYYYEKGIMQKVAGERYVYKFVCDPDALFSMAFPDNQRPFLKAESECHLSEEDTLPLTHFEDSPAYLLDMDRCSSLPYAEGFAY
In short: as §1

HSF1 = HSF1 (Homo sapiens, UniProt Q00613 1-529); details: protein: recombinant; tags: N-terminal GST; chain copies: 3; dsDNA, one strand shown
Sequence of HSF1 (Q00613 whole entry): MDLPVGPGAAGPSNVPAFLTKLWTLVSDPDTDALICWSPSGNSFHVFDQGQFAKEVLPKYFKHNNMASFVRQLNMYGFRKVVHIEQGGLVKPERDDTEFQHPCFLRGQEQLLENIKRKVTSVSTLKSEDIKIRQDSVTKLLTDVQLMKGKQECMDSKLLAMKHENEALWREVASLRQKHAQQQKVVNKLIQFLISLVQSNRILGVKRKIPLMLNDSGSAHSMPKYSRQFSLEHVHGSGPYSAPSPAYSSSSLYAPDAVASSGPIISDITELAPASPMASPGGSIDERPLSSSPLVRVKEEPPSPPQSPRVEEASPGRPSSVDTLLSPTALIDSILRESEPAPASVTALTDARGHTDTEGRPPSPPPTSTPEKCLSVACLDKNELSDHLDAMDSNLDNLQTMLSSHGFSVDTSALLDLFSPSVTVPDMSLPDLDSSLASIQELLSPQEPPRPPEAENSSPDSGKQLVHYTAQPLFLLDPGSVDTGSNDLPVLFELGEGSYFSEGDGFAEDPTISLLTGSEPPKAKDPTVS
In short: as §1

SPIC = biological target: T8, SPIC (Homo sapiens, UniProt Q8N5J4 1-248); details: protein: recombinant; tags: N-terminal GST; dsDNA, one strand shown
T8 sequence: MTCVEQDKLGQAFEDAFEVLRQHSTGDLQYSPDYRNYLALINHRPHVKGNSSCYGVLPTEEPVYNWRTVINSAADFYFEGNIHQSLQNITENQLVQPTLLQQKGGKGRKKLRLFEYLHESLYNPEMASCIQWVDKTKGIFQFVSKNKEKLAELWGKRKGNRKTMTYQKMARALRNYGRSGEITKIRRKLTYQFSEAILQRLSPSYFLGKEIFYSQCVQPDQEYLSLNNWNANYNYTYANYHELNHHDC
In short: as §1

ELF4 = ELF4 (Homo sapiens, UniProt Q99607 1-663); details: protein: recombinant; tags: N-terminal GST; dsDNA, one strand shown
Sequence of ELF4 (Q99607 whole entry): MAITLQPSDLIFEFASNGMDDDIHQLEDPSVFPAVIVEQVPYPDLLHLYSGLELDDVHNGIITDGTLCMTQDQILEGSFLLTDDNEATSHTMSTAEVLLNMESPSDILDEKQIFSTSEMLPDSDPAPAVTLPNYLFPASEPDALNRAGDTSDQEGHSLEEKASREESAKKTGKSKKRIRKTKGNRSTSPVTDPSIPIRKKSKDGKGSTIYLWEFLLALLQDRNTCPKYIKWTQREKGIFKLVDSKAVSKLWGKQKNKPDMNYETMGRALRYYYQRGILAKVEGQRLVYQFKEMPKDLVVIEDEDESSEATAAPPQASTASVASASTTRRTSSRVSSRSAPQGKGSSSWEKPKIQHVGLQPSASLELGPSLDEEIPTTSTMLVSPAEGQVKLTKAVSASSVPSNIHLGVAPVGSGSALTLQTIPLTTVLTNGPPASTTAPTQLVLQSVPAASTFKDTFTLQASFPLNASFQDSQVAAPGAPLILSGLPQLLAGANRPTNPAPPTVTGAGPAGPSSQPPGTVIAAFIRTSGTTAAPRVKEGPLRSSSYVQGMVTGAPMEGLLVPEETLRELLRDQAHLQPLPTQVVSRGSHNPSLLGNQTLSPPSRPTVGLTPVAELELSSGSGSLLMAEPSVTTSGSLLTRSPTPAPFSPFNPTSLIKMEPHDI
In short: as §1

ELK4 = biological target: T9, ELK4 (Homo sapiens, UniProt P28324-2 1-405); details: protein: recombinant; tags: N-terminal GST; dsDNA, one strand shown
T9 sequence: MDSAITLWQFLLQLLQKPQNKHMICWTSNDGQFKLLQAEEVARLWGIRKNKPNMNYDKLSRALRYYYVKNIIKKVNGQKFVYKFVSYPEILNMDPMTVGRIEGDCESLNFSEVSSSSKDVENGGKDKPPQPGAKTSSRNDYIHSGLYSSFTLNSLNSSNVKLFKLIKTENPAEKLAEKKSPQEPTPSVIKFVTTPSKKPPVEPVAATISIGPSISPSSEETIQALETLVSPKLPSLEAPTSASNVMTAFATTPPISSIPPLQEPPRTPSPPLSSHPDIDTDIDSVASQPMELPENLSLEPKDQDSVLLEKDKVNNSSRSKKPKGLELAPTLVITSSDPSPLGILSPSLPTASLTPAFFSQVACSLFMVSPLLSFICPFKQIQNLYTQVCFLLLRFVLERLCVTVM
In short: as §1

ETV2 = biological target: T10, ETV2 (Homo sapiens, UniProt O00321 1-342); details: protein: recombinant; tags: N-terminal GST; dsDNA, one strand shown
T10 sequence: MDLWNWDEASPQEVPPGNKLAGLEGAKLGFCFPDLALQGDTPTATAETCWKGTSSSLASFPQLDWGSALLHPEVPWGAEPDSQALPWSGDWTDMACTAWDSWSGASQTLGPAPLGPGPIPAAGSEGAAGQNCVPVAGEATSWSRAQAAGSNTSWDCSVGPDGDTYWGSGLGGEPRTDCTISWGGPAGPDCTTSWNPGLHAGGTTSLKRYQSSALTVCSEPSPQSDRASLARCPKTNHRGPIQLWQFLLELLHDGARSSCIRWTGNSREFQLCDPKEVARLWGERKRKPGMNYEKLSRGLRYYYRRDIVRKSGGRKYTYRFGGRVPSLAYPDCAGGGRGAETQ
In short: as §1

ELF3 = biological target: T11, ELF3 (Homo sapiens, UniProt P78545 1-371); details: protein: recombinant; tags: N-terminal GST; dsDNA, one strand shown
T11 sequence: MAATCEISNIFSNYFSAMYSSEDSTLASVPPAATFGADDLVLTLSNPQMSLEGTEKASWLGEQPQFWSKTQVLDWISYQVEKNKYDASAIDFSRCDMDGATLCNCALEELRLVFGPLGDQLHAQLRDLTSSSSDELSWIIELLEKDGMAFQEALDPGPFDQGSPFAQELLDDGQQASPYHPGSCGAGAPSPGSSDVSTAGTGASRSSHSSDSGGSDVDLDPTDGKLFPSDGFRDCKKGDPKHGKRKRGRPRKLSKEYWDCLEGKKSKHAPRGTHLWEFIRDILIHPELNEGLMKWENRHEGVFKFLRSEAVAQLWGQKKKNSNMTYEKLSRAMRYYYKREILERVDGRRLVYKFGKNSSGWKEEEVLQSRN
In short: as §1

CRX = CRX (Homo sapiens, UniProt O43186 1-299); details: protein: recombinant; tags: N-terminal GST; dsDNA, one strand shown
Sequence of CRX (O43186 whole entry): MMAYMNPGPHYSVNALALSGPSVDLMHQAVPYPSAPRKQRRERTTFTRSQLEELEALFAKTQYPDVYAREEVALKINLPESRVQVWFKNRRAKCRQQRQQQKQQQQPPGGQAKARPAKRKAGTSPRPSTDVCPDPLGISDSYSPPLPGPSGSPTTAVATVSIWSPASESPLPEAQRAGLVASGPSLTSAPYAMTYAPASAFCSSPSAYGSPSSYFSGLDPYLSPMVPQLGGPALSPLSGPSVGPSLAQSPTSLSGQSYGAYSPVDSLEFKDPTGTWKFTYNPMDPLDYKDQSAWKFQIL
In short: as §1

ETV1 = ETV1 (Homo sapiens, UniProt P50549 1-477); details: protein: recombinant; tags: N-terminal GST; dsDNA, one strand shown
Sequence of ETV1 (P50549 whole entry): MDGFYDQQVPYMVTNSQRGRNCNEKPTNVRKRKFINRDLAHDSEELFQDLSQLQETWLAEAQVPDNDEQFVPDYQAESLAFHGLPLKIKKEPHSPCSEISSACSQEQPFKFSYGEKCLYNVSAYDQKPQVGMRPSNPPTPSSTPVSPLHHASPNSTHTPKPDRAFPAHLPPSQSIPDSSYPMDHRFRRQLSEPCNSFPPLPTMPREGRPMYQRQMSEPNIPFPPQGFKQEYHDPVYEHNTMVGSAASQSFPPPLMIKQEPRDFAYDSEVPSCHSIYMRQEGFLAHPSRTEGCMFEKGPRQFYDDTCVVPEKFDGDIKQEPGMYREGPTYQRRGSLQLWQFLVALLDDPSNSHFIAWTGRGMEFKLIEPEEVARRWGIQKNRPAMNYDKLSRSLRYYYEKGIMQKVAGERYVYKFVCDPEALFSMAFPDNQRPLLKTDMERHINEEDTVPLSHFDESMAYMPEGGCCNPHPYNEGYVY
In short: as §1

AAGCTA
binding signal (FLI1): 1.16 fold enrichment (6-mer frequency, TF over GST control) | binding signal (ELK1): 1.13 fold enrichment (6-mer frequency, TF over GST control) | binding signal (GABPA): 1.08 fold enrichment (6-mer frequency, TF over GST control) | binding signal (ERG): 1.13 fold enrichment (6-mer frequency, TF over GST control) | binding signal (ELF1): 1.11 fold enrichment (6-mer frequency, TF over GST control) | binding signal (EHF): 1.19 fold enrichment (6-mer frequency, TF over GST control) | binding signal (SPI1): 1.04 fold enrichment (6-mer frequency, TF over GST control) | binding signal (SPIB): 1.2 fold enrichment (6-mer frequency, TF over GST control) | binding signal (ELK3): 1.21 fold enrichment (6-mer frequency, TF over GST control) | binding signal (FEV): 1.13 fold enrichment (6-mer frequency, TF over GST control) | binding signal (ETV5): 1.17 fold enrichment (6-mer frequency, TF over GST control) | binding signal (HSF1): 1.29 fold enrichment (6-mer frequency, TF over GST control) | binding signal (SPIC): 1.13 fold enrichment (6-mer frequency, TF over GST control) | binding signal (ELF4): 1.2 fold enrichment (6-mer frequency, TF over GST control) | binding signal (ELK4): 1.17 fold enrichment (6-mer frequency, TF over GST control) | binding signal (ETV2): 1.12 fold enrichment (6-mer frequency, TF over GST control) | binding signal (ELF3): 1.2 fold enrichment (6-mer frequency, TF over GST control) | binding signal (CRX): 1.58 fold enrichment (6-mer frequency, TF over GST control) | binding signal (ETV1): 1.17 fold enrichment (6-mer frequency, TF over GST control)
